The panel holds about 83,000 compounds, 20% with a hit somewhere; the sample as a whole holds those more often.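 Note: values are percent growth. 100 is the growth of untreated cells, values between 100 and 0 indicate rising inhibition; between -100 and 0 indicates cell death.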 Unmarked numbers belong to inactive results. Active and inactive are the calls of the source.
What follows are compounds tested on BT-549 breast (assay: NCI-60 one-dose screen, 48 h (100 = growth as untreated, 0 = no growth, -100 = all killed)). Conditions: 10 µM.
Method: Growth inhibition of the BT-549 human tumor cell line is measured as a screen for anti-cancer activity. Cells are grown in 96 well plates and exposed to the test compound for 48 hours. Compounds are tested at a single concentration, which is 10^-5 M for most compounds. The reported endpoint is percent growth (GI% or GIPRCNT), where numbers from 0 - 100% represent growth inhibition, and numbers from -100% - 0 represent cell death. For example, a value of 40 represents 60% growth inhibition. A value of 0 means no net growth occurred over the course of the experiment. A value of -40 indicates 40% of cells at the beginning of the experiment died by the end of the experiment. A value of -100 means all cells are dead at the end of the experiment.
NCI-60 Human Tumor Cell Lines Screen was performed using the standard one-dose NCI protocol, which is described in more detail at https://dtp.cancer.gov/discovery_development/nci-60/default.htm.
Compounds with GIPRCNT values below 10 were considered active. Activity score was based on GIPRCNT using the following formula: […]
Score is 0 for GIPRCNT values of 100 or above, 50 for GIPRCNT values of 0, and 100 for GIPRCNT values of -100.
`COc1ccccc1NC1=C(N2CCCCC2)C(=O)c2ccccc2C1=O` was tested, and the growth was 94.2%. In the case of `O=S(=O)(NCCO)c1ccc(OCCOc2ccc(S(=O)(=O)NCCO)cc2)cc1`, the growth is reported as 95.7%. `CCCCCCCCCCN=C(c1ccc(N(C)C)cc1)c1ccc(N(C)C)cc1` was tested, and the growth was 38.1%. `Oc1[nH]c2ccccc2c1/C=c1/cc2c(c(-c3ccc(C(F)(F)F)cc3)n1)=Nc1ccccc1-2` showed a growth of 82.7%. With `COCCOC(=O)NC(=O)Nc1ccc(/C(=N/O)c2ccc(Cl)cc2)cc1` the growth was 50.9%. Work on `COc1ccc(C(=O)n2nc(CC(=O)NCc3ccccc3)nc2N)cc1` yielded a growth of 102%. `COc1cc(CSc2nc3ccc(C)cc3c(=O)n2-c2ccccc2)cc(OC)c1OC` gave a growth of 19.6%. Compound `CCOc1nc(-c2ccccc2)cc2c(O)c(C(=O)N/N=C/c3ccc(OC)cc3)[nH]c(=O)c12` has a growth of 123%. `CCCCOCCOCCOCc1cc2c(cc1Br)OCO2` showed a growth of 110%. For `CC1(C)CCc2cc(-c3ccn(S(=O)(=O)c4ccc(Cl)cc4)n3)ccc2O1`, the growth was 88.8%. In the case of `NCCNc1ccc2cc(-c3nc4ccccc4[nH]3)c(=O)oc2c1`, the growth is reported as 84.9%. `COc1ccc(-c2nnc(N3CCN(C(=O)CN4CCN(c5ccc(Cl)cc5)CC4)CC3)nc2-c2ccc(OC)cc2)cc1` showed a growth of 59%. Compound `COc1cc(CSc2nc3ccc(Cl)cc3c(=O)n2-c2ccccc2)cc(OC)c1OC` has a growth of 92.8%. Compound `COc1ccc(CCc2nc3cc(-c4c(C)noc4C)ccc3n2CCN2CCOCC2)cc1` has a growth of 81.4%. `N#Cc1ccc(-n2cnc(NC(=O)[C@H]3CCN(C#N)C3)c2)cc1` gave a growth of 18.5%. With `Cc1cc(C#Cc2ccccc2)ccc1-n1c(/C=C/c2cc(O)ccc2O)nc2ccccc2c1=O` the growth was -11.1% (active). `C[C@@H]1N=C(c2ccc(Br)cc2)Nc2nc3ccccn3c2C1=O` gave a growth of 49.3%. `COc1ccc(-n2nnc3c(sc4ccccc43)c2=O)cc1` was tested, and the growth was 102%. With `COc1ccc(C2C=C(c3ccc(Cl)c(Cl)c3)N=C3SC(C)=CN32)cc1OC` (stereo not given) the growth was 89.1%. `O=C(CSc1nnc(-c2ccc(Cl)cc2)o1)c1ccccc1` gave a growth of 98.3%. With `COc1ccc(-c2nsc3c2NC(=O)CC3c2cccc(Cl)c2)cc1` (stereo not given) the growth was 36.5%. For `O=[N+]([O-])c1ccc(-c2nc(Cl)c3c(n2)CCCC3)o1`, the growth was 83.1%. `COc1ccc(/C(CS(=O)(=O)c2ccccc2)=N\O)cc1` gave a growth of 102%. `Cn1c(N)c(N=Cc2ccccc2)c(=O)n(C)c1=O` was tested, and the growth was 102%. `O=S(=O)(NC1c2ccccc2Oc2ccccc21)c1ccccc1` gave a growth of 91.6%. `CCOC(=O)c1ccc(N(C=O)CCC(=O)CCl)cc1` was tested, and the growth was -63.2% (active). Compound `Nc1cc(O)cc(O)c1` has a growth of 105%. Compound `Nc1nc(SCC#CCCl)c2[nH]cnc2n1` has a growth of 44.8%. `O=C/C=C/c1ccc([N+](=O)[O-])cc1Cl` showed a growth of 106%. In the case of `CC(=O)Oc1ccc(C2=Cc3ccc(OC(C)=O)cc3OC2C)cc1` (stereo not given), the growth is reported as 42.9%. In the case of `CCOc1ccc(-n2cc(-c3ccc(N(C)C)cc3)[n+]3c2CCCCC3)cc1`, the growth is reported as -1.7% (active). `CCCCCC(CCC)COC(=O)c1ccc(OC)cc1` (stereo not given) gave a growth of 104%. In the case of `COc1ccc2oc(=O)cc(C(c3ccc[nH]3)c3ccc[nH]3)c2c1`, the growth is reported as -13.4% (active). `CC(C)CCN(CCCNc1c2c(nc3cc(Cl)ccc13)CCCC2)CCC(C)C` gave a growth of 87%. `O=C(COc1ccc(Cl)cc1Cl)Oc1coc(CSc2nc3ccccc3s2)cc1=O` showed a growth of 108%. For `CC(C)C(C)C(N)C(=O)O` (stereo not given), the growth was 90.7%. In the case of `Cc1ccc2oc(=O)cc(/C(=C3/C=CC=N3)c3ccc[nH]3)c2c1`, the growth is reported as -11.4% (active). `COc1ccc(C(C)=O)cc1N1C(=O)C2C(C1=O)C1(c3ccccc3)C(=O)C2(c2ccccc2)C(c2ccc(C)cc2)=C1c1ccc(C)cc1` (stereo not given) gave a growth of 38.4%. For `CC(C)C[C@H](NC(=O)Cn1ccc2ccccc2c1=O)B(O)O`, the growth was 58.4%. `O=C(c1ccccc1)C(Sc1ccccc1)c1ccccc1` (stereo not given) gave a growth of 92.9%.
